Measurements as given in the supplement of paper PMC10849652.
The full data set covers some 8,800 targets. This sample favours those with a hit. About 0.5% of all pairs of compound and target were hits.

Tests used:
Test in all cases: log2 fold change, soluble protein after heating vs DMSO (PISA); higher = thermal stabilisation; K562 lysate, 10 uM; active = over 0.2 and 3.5 SD of the protein, either way, in both replicates (recomputed)
lapatinib = compound: CS(=O)(=O)CCNCc1ccc(-c2ccc3ncnc(Nc4ccc(OCc5cccc(F)c5)c(Cl)c4)c3c2)o1 [lapatinib]
Procedure, shortened: (§1)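 Thermal stability, expressed as log-two fold change relative to solvent controls, is given from duplicates. Crude K562 extract in PBS pH 7.4 with 1 mM MgCl2, at 1 mg/mL protein, was treated with 10 μM compound for 30 min and heated in aliquots for 3 min across 48°C-58°C. After pooling, adjustment to 0.5% NP-40 at 4°C and centrifugation at 21,000xg for 90 min, supernatant protein was measured by TMTpro 16plex LC-MS/MS with channel sums equalised.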

pictilisib = compound: CS(=O)(=O)N1CCN(Cc2cc3nc(-c4cccc5[nH]ncc45)nc(N4CCOCC4)c3s2)CC1 [pictilisib]
Procedure, shortened: as §1

crizotinib = compound: C[C@@H](Oc1cc(-c2cnn(C3CCNCC3)c2)cnc1N)c1c(Cl)ccc(F)c1Cl [crizotinib]
Procedure, shortened: as §1

[1] = compound: C[C@H](C1=CC=C(C=C1)C(=O)NC2=C3C=CNC3=NC=C2)N
Procedure, shortened: as §1

duvelisib = compound: C[C@H](Nc1ncnc2nc[nH]c12)c1cc2cccc(Cl)c2c(=O)n1-c1ccccc1 [duvelisib]
Procedure, shortened: as §1

gandotinib = compound: Cc1cc(Nc2cc(CN3CCOCC3)c3nc(C)c(Cc4ccc(Cl)cc4F)n3n2)n[nH]1 [gandotinib]
Procedure, shortened: as §1

tozasertib = compound: Cc1cc(Nc2cc(N3CCN(C)CC3)nc(Sc3ccc(NC(=O)C4CC4)cc3)n2)n[nH]1 [tozasertib]
Procedure, shortened: as §1

doramapimod = compound: Cc1ccc(-n2nc(C(C)(C)C)cc2NC(=O)Nc2ccc(OCCN3CCOCC3)c3ccccc23)cc1 [doramapimod]
Procedure, shortened: as §1

bafetinib = compound: Cc1ccc(NC(=O)c2ccc(CN3CC[C@H](N(C)C)C3)c(C(F)(F)F)c2)cc1Nc1nccc(-c2cncnc2)n1 [bafetinib]
Procedure, shortened: as §1

[2] = compound: Cc1cccc(CC(=O)N2CCc3c2ccc(-c2cn(C)c4ncnc(N)c24)c3F)n1
Procedure, shortened: as §1

Measured: log2 fold change

SNCA (UniProt P37840)
active: gandotinib 0.456
inactive: lapatinib 0.137 | pictilisib -0.014 | crizotinib 0.127 | [1] -0.101 | duvelisib -0.005 | tozasertib 0.016 | doramapimod 0.196 | bafetinib 0.098 | [2] 0.073

SMIM8 (UniProt Q96KF7)
Chain of UniProt Q96KF7 (Q96KF7 whole entry, looked up): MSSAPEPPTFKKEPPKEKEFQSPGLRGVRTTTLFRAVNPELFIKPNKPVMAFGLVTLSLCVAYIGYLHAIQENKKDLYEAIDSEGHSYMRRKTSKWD
inactive: lapatinib -0.053 | pictilisib -0.079 | crizotinib -0.041 | [1] -0.146 | duvelisib 0.019 | gandotinib 0.128 | tozasertib -0.038 | doramapimod -0.059 | bafetinib -0.035 | [2] 0.018

STAU1 (UniProt O95793)
Chain of UniProt O95793 (O95793 whole entry, looked up): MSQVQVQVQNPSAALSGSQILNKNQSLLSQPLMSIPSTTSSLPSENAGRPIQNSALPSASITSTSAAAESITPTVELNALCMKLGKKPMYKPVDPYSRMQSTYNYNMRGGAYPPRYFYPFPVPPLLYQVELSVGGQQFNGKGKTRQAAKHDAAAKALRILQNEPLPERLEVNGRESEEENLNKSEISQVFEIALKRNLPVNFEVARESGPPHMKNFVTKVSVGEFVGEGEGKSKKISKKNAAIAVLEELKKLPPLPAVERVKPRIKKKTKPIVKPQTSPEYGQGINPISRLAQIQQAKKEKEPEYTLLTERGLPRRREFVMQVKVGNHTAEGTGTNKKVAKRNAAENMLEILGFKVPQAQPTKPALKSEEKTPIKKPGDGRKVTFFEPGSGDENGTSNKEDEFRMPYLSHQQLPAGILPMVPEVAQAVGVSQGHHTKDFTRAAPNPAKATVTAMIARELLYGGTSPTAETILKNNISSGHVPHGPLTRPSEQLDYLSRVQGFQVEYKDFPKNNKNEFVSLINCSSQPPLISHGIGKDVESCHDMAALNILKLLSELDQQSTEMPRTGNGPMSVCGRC
active: [1] 0.27
inactive: lapatinib -0.018 | pictilisib 0.03 | crizotinib 0.005 | duvelisib 0.019 | gandotinib -0.086 | tozasertib 0.014 | doramapimod 0.056 | bafetinib -0.089 | [2] -0.062

TARDBP (UniProt Q13148)
inactive: lapatinib 0.002 | pictilisib 0.145 | crizotinib 0.018 | [1] 0.005 | duvelisib -0.045 | gandotinib 0.115 | tozasertib 0.022 | doramapimod 0.282 | bafetinib -0.055 | [2] 0.044

TADA3 (UniProt O75528)
Chain of UniProt O75528 (O75528 whole entry, looked up): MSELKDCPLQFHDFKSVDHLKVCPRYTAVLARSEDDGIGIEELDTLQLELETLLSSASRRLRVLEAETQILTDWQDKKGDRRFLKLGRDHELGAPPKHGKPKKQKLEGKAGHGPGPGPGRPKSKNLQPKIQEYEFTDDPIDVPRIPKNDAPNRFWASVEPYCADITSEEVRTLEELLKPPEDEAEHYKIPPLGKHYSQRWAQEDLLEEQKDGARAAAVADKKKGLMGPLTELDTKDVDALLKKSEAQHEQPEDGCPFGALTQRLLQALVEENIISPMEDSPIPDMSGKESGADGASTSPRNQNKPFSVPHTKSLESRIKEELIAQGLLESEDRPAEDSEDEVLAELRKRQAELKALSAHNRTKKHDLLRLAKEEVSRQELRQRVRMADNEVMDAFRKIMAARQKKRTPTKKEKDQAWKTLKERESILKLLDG
inactive: lapatinib -0.005 | pictilisib 0.009 | crizotinib 0.017 | [1] -0.09 | duvelisib -0.002 | gandotinib 0.143 | tozasertib 0.066 | doramapimod 0.006 | bafetinib -0.051 | [2] 0.087

SLC26A6 (UniProt Q9BXS9)
inactive: lapatinib -0.009 | pictilisib 0.05 | crizotinib -0.023 | [1] 0.016 | duvelisib 0.067 | gandotinib 0.051 | tozasertib 0.047 | doramapimod -0.003 | bafetinib -0.003 | [2] 0.118

STK25 (UniProt O00506)
inactive: lapatinib -0.058 | pictilisib -0.041 | crizotinib 0.008 | [1] -0.036 | duvelisib -0.055 | gandotinib 0.18 | tozasertib 0.033 | doramapimod -0.081 | bafetinib 0.001 | [2] 0.005

SLC29A2 (UniProt Q14542)
Chain of UniProt Q14542 (Q14542 whole entry, looked up): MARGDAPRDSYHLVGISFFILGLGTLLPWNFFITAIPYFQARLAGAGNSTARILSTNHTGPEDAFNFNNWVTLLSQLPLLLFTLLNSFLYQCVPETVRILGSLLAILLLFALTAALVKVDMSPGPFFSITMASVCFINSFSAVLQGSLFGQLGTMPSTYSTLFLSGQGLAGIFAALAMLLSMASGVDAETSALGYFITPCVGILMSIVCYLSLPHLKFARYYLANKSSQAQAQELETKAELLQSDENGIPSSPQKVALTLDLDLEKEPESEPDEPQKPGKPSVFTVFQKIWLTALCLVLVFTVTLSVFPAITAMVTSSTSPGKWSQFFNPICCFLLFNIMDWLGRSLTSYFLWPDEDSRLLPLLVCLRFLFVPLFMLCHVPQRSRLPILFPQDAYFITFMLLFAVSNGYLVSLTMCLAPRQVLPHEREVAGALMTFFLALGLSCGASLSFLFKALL
active: [1] -0.558
inactive: lapatinib -0.006 | pictilisib 0.04 | crizotinib -0.068 | duvelisib 0.083 | gandotinib 0.159 | tozasertib 0.035 | doramapimod -0.023 | bafetinib 0.045 | [2] 0.146

SLC20A1 (UniProt Q8WUM9)
inactive: lapatinib -0.002 | pictilisib -0.065 | crizotinib -0.009 | [1] 0.016 | duvelisib 0.038 | gandotinib -0.016 | tozasertib -0.006 | doramapimod 0.042 | bafetinib -0.075 | [2] -0.013

SKA1 (UniProt Q96BD8)
inactive: lapatinib 0.001 | pictilisib 0.043 | crizotinib 0.009 | [1] -0.032 | duvelisib 0.042 | gandotinib 0.001 | tozasertib 0.086 | doramapimod 0.037 | bafetinib -0.029 | [2] 0.024

STK36 (UniProt Q9NRP7)
inactive: lapatinib -0.213 | pictilisib -0.007 | crizotinib -0.833 | [1] -0.551 | duvelisib 0.191 | gandotinib 0.284 | tozasertib 0 | doramapimod 0.202 | bafetinib -0.322 | [2] 0.398

SPG11 (UniProt Q96JI7)
inactive: lapatinib -0.163 | pictilisib -0.021 | crizotinib -0.102 | [1] -0.049 | duvelisib 0.048 | gandotinib 0 | tozasertib 0.047 | doramapimod 0.024 | bafetinib 0.138 | [2] -0.009

SLC25A32 (UniProt Q9H2D1)
inactive: lapatinib -0.032 | pictilisib -0.005 | crizotinib -0.017 | [1] -0.151 | duvelisib -0.014 | gandotinib 0.098 | tozasertib -0.038 | doramapimod -0.019 | bafetinib -0.022 | [2] 0.1

STUB1 (UniProt Q9UNE7)
Chain of UniProt Q9UNE7 (Q9UNE7 whole entry, looked up): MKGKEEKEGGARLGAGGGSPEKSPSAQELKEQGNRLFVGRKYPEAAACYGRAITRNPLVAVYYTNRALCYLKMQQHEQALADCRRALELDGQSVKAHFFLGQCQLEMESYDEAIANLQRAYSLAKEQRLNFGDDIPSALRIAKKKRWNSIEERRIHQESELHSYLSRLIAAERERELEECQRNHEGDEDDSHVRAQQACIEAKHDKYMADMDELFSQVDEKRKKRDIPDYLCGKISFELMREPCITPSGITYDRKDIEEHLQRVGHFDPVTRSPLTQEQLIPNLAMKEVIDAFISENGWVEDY
inactive: lapatinib -0.01 | pictilisib -0.012 | crizotinib -0.035 | [1] 0.004 | duvelisib -0.01 | gandotinib -0.073 | tozasertib -0.006 | doramapimod 0.019 | bafetinib -0.054 | [2] 0.05

TARBP1 (UniProt Q13395)
inactive: lapatinib -0.009 | pictilisib 0.007 | crizotinib -0.122 | [1] 0.017 | duvelisib -0.034 | gandotinib -0.124 | tozasertib 0.098 | doramapimod -0.022 | bafetinib -0.044 | [2] 0.079

SMG5 (UniProt Q9UPR3)
inactive: lapatinib -0.038 | pictilisib 0.057 | crizotinib -0.007 | [1] 0.01 | duvelisib -0.006 | gandotinib -0.003 | tozasertib 0.019 | doramapimod -0.131 | bafetinib -0.035 | [2] -0.007

SPNS1 (UniProt Q9H2V7)
inactive: lapatinib 0.025 | pictilisib -0.038 | crizotinib -0.004 | [1] -0.042 | duvelisib 0.04 | gandotinib 0.032 | tozasertib -0.073 | doramapimod 0.014 | bafetinib -0.054 | [2] 0.052

SLC38A10 (UniProt Q9HBR0)
inactive: lapatinib 0.006 | pictilisib -0.069 | crizotinib 0.009 | [1] -0.136 | duvelisib 0.018 | gandotinib 0.068 | tozasertib -0.061 | doramapimod -0.087 | bafetinib -0.044 | [2] 0.091

SMG7 (UniProt Q92540)
active: doramapimod -0.257
inactive: lapatinib 0.101 | pictilisib 0.1 | crizotinib 0.043 | [1] -0.035 | duvelisib 0.026 | gandotinib -0.018 | tozasertib 0.026 | bafetinib -0.008 | [2] 0.022

STK39 (UniProt Q9UEW8)
inactive: lapatinib 0.011 | pictilisib -0.038 | crizotinib -0.063 | [1] -0.012 | duvelisib 0.087 | gandotinib -0.044 | tozasertib 0.021 | doramapimod 0.032 | bafetinib -0.03 | [2] 0.057

SND1 (UniProt Q7KZF4)
inactive: lapatinib -0.008 | pictilisib -0.012 | crizotinib -0.034 | [1] 0.077 | duvelisib 0.008 | gandotinib -0.108 | tozasertib 0 | doramapimod 0.034 | bafetinib -0.028 | [2] -0.009

SUZ12 (UniProt Q15022)
inactive: lapatinib 0.015 | pictilisib 0.043 | crizotinib -0.021 | [1] 0.048 | duvelisib -0.016 | gandotinib 0.027 | tozasertib 0.006 | doramapimod 0 | bafetinib -0.113 | [2] 0.009

TAOK2 (UniProt Q9UL54)
Chain of UniProt Q9UL54 (Q9UL54 whole entry, looked up): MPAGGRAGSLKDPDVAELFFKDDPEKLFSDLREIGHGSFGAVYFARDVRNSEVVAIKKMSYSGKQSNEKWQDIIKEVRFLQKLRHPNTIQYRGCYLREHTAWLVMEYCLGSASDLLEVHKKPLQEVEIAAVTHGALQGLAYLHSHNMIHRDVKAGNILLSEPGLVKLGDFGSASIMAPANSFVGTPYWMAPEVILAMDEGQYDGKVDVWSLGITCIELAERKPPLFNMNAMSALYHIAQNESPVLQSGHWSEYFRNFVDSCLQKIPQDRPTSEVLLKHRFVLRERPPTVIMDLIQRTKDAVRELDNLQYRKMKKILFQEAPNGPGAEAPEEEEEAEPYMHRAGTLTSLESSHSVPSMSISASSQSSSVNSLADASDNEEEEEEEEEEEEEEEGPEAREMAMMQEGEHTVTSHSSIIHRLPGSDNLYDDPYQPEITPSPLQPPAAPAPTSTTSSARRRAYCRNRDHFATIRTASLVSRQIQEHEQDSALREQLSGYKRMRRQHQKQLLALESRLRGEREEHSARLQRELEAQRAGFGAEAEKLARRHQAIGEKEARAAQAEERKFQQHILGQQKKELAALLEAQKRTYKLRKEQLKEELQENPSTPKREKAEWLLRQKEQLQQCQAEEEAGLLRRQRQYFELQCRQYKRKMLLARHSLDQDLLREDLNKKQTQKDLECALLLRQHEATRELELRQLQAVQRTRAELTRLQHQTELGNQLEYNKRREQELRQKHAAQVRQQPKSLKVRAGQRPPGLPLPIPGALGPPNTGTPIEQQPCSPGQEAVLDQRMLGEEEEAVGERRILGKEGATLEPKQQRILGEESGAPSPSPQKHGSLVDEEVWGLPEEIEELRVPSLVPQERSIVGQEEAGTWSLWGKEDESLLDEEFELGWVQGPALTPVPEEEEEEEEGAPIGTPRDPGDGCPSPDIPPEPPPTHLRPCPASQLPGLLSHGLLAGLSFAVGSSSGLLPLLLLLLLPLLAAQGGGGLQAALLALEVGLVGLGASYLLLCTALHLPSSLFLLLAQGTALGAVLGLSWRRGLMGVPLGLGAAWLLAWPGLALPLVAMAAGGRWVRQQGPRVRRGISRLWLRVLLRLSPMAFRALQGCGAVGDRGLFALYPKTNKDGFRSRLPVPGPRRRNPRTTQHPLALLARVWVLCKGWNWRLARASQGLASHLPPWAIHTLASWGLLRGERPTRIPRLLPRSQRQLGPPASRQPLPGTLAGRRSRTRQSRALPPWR
inactive: lapatinib -0.049 | pictilisib -0.054 | crizotinib -0.081 | [1] -0.136 | duvelisib -0.002 | gandotinib 0.07 | tozasertib -0.026 | doramapimod 0.046 | bafetinib -0.004 | [2] 0.261

SRRT (UniProt Q9BXP5)
Chain of UniProt Q9BXP5 (Q9BXP5 whole entry, looked up): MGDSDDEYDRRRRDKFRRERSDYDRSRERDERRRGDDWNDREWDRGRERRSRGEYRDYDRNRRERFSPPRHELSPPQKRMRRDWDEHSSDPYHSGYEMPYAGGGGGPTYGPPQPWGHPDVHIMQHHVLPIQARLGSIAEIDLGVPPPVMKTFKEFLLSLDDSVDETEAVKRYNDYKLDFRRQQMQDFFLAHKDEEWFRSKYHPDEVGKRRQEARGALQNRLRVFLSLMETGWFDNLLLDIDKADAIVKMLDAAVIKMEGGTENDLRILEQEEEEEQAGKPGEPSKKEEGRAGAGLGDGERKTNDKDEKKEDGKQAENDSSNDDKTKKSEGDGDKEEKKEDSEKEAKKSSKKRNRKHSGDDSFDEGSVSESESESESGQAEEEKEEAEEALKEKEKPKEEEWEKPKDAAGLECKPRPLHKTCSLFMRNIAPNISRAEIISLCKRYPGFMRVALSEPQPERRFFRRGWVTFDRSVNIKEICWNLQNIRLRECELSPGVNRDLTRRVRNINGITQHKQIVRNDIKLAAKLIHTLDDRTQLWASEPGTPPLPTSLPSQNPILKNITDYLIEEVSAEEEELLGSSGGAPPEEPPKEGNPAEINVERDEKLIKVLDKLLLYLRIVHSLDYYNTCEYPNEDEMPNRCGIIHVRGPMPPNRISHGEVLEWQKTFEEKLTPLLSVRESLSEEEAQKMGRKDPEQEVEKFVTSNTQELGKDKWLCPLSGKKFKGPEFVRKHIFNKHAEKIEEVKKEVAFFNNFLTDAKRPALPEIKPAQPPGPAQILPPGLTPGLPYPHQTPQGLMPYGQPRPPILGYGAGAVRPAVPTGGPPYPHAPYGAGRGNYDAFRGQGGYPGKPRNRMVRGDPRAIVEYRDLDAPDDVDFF
inactive: lapatinib 0.005 | pictilisib -0.029 | crizotinib -0.055 | [1] 0.059 | duvelisib -0.007 | gandotinib -0.072 | tozasertib 0.032 | doramapimod 0.066 | bafetinib -0.023 | [2] -0.018

SMARCA4 (UniProt P51532)
inactive: lapatinib -0.029 | pictilisib -0.008 | crizotinib -0.01 | [1] -0.009 | duvelisib -0.003 | gandotinib -0.022 | tozasertib 0.012 | doramapimod 0.008 | bafetinib -0.008 | [2] 0.054

SLC25A38 (UniProt Q96DW6)
active: tozasertib 0.391
inactive: lapatinib -0.093 | pictilisib -0.026 | crizotinib -0.044 | [1] -0.072 | duvelisib 0.173 | gandotinib -0.055 | doramapimod -0.024 | bafetinib -0.025 | [2] 0.112

SMTN isoform 6 (UniProt P53814)
Chain of UniProt P53814 (P53814 whole entry, looked up): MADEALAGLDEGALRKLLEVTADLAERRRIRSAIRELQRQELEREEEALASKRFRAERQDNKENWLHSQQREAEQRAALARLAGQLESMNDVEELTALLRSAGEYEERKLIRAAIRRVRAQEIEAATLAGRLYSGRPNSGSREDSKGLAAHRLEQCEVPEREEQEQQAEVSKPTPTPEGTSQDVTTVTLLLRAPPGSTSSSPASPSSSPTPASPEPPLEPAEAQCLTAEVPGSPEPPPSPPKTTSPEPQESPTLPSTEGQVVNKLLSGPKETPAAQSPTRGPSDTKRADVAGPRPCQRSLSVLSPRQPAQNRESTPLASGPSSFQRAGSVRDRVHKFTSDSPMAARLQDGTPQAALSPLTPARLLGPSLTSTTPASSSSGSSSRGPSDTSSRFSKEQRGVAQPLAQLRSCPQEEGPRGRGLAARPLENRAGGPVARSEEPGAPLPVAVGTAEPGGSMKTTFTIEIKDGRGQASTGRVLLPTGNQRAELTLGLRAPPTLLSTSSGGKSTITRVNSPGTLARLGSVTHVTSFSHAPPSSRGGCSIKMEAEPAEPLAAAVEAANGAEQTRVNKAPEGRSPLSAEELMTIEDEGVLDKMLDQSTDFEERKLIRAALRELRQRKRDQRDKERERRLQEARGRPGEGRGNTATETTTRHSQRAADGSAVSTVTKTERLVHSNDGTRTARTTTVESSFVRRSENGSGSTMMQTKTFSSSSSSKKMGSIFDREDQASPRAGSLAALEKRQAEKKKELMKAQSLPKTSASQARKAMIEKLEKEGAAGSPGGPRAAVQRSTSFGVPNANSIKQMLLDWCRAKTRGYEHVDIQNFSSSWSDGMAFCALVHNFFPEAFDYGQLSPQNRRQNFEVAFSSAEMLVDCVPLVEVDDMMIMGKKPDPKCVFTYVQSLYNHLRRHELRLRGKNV
inactive: lapatinib 0.103 | pictilisib -0.042 | crizotinib -0.012 | [1] -0.06 | duvelisib 0.033 | gandotinib 0.032 | tozasertib 0.019 | doramapimod 0.006 | bafetinib 0.059 | [2] 0.028

SURF2 (UniProt Q15527)
inactive: lapatinib -0.005 | pictilisib -0.049 | crizotinib -0.031 | [1] -0.008 | duvelisib 0.014 | gandotinib 0.092 | tozasertib -0.061 | doramapimod -0.018 | bafetinib -0.055 | [2] 0.111

SNRPF (UniProt P62306)
Chain of UniProt P62306 (P62306 whole entry, looked up): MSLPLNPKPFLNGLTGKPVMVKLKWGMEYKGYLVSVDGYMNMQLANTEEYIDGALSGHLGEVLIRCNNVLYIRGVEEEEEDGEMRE
inactive: lapatinib 0.021 | pictilisib -0.029 | crizotinib -0.077 | [1] -0.237 | duvelisib 0.076 | gandotinib 0.21 | tozasertib -0.016 | doramapimod 0.026 | bafetinib 0.05 | [2] 0.218
